SKN-1 inh = suppressors of acrylamide-induced Pgst-4::GFP reporter in worms, primary screen, SKN-1 inhibitor project, whole organism, uHTS, GFP/RFP fluorescence ratio, strain VP596. C. elegans VP596 Pgst-4::GFP/RFP ratio, 24 h. inhibition, % at 21.8 µM. 0.49% of 360,000 active. AID 624304, 2012;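 active means interference check ratio from 0.5 to 1.5 plus GFP to RFP signal ratio inhibition reaching or exceeding a fixed threshold, cut at about 30% in these data, passing the limit was not always enough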
Mot1-301 SUMO = yeast Mot1-301 growth rescue at high temperature, primary screen, SUMOylation pathway inhibitor project, S. cerevisiae, ATP luminescence, 38.5C | S. cerevisiae Mot1-301 growth rescue; percent above DMSO median, 100 means doubled | growth rescue, % at 18.8 µM | 1% of 320,000 active | AID 2716, 2010;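 active means every valid replicate shows activation above 250% relative to neutral control wells; inactive means the rest, any valid replicate at or below 250%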;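 further: OY570 slx delta 5 strain wells were the positive control but not used for scaling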
Efflux pump mplx = inhibitors of Candida efflux pumps in yeast, primary screen, S. cerevisiae, Nile Red, multiplex; AID 485275, 2010; inhibition, % at 10 µM; S. cerevisiae Candida pump triplex; 0.44% of 330,000 active;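 active means plate passing quality check with inhibition over a set limit, or well fluorescence over plate mean plus 4 SD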;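 further: Nile Red retained in pooled yeast measured as flow cytometry median fluorescence; 0% = buffer negative control and 100% = Enniatin B positive control; higher means more Nile Red kept so more efflux inhibition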
sPLA2-III inh = human group III sPLA2 inhibitors, primary screen, biochemical, QFRET, BODIPY PC-A2 liposome substrate. QFRET BODIPY PC-A2 liposome hydrolysis, fluorescence. Group 3 secretory phospholipase A2 (Homo sapiens), Q9NZ20. AID 743126, 2013. inhibition, % at 12.2 µM. 0.56% of 370,000 active;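 active means inhibition above mean plus 3 SD of compounds lying within the high and low control bounds, cut at about 19% in these data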;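 further: 0% = median of test compound wells and 100% = no enzyme DMSO wells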
Target sequence (Q9NZ20 whole entry, looked up): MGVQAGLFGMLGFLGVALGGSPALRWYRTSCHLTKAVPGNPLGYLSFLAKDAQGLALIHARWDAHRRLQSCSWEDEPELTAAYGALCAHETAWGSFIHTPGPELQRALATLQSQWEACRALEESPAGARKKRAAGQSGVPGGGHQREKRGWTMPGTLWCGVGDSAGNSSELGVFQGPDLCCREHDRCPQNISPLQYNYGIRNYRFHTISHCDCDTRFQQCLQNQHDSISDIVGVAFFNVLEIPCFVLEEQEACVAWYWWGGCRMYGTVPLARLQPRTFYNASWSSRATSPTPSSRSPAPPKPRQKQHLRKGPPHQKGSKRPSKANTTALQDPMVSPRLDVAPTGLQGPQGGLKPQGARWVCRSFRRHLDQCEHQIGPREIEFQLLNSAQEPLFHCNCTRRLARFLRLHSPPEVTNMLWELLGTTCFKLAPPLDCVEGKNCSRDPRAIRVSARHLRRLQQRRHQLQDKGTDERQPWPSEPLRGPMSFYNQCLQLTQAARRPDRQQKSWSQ
Yeast cmpd fluor = counter-screen for efflux pump inhibitors: compound fluorescence; 4% of 1,700 active; S. cerevisiae AD/pABC3, flow cytometry; fluorescence ratio to DMSO, % at 10 µM; shares compounds with Efflux pump mplx;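 active means fluorescence ratio to DMSO above its plate's cutoff, the plate mean ratio plus 5 SD, cut at about 210% in these data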;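 further: unstained yeast with no Nile Red so the signal is compound autofluorescence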
CaMdr1 efflux inh = inhibitors of Candida albicans Mdr1 efflux, confirmation, flow cytometry, singleplex, Cherry Pick1 set | shares compounds with Efflux pump mplx | S. cerevisiae AD/CaMDR1, Nile Red efflux | inhibition, % at 10 µM | 1% of 1,700 active | AID 588518, 2011; in the data active means inhibition above about 26%;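 further: 0% = DMSO vehicle and 100% = reference inhibitor; higher means more Nile Red retained so more efflux inhibition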
Cdr2 pump inh = inhibitors of Candida albicans Cdr2 efflux pump, confirmation, S. cerevisiae AD/CaCDR2, flow cytometry, cherry pick 1, singleplex; AID 588520, 2011; Nile Red retention; Nile Red retention ratio vs DMSO, % at 10 µM; 4% of 1,700 active; shares compounds with Efflux pump mplx; in the data active means Nile Red retention ratio vs DMSO above about 190%;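 further: higher ratio means more blocking of Cdr2 efflux of the dye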
Cdr1 pump inh = inhibitors of Candida albicans Cdr1 efflux pump, confirmation, S. cerevisiae AD/CaCDR1, flow cytometry, cherry pick 1, singleplex; shares compounds with Efflux pump mplx; Nile Red efflux; inhibition, % at 10 µM; 1% of 1,700 active;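 active means inhibition above the screen-wide mean plus twice its standard deviation, cut at about 32% in these data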
Starred values were filed as active, the others as inactive; x = no result shown. This is a sample that favours compounds with a hit; in the whole collection about 2.2% have one here.

SMILES	SKN-1 inh	Mot1-301 SUMO	Efflux pump mplx	sPLA2-III inh	Yeast cmpd fluor	CaMdr1 efflux inh	Cdr2 pump inh	Cdr1 pump inh
Cc1sc2ncnc(SC(C)C(=O)N3c4ccccc4Sc4ccccc43)c2c1C (configuration not stated)	14.8	-12.5	15.2*	-0.5	103.0	-0.5	83.1	-0.1
COc1ccc(Cn2c(-c3ccccc3)nc3c(c(=O)c4ccccc4n3C)c2=O)cc1	0.9	-11.4	1.1*	-4.0	110.0	0.1	118.7	-0.1
COc1cc(/C=C(/C(=O)c2cccs2)c2nc3ccccc3[nH]2)ccc1O	9.4	x	-0.1	1.1	x	x	x	x
COC(=O)c1ccc(C2OCC(C)(C)CO2)cc1	11.7	-3.5	1.1*	4.9	93.5	-0.2	100.7	-0.1
Cc1ccc(-c2nnc(-c3ccccc3Br)o2)cc1	-8.9	-8.9	-0.1	-1.7	x	x	x	x
CCOC(=O)c1ccccc1NS(=O)(=O)c1ccccc1F	-0.8	-19.8	5.9*	-4.6	100.2	-0.2	88.8	0.0
CCCOc1ccc(C(=O)NNC(=S)NC(C)=O)cc1	-9.6	-21.4	0.2	8.8	x	x	x	x
COc1ccc(S(=O)(=O)NC(=O)C2(C)CCN2C(=O)COc2ccc(Cl)cc2)cc1OC (configuration not stated)	4.2	x	x	0.8	x	x	x	x
COc1ccc(C(=O)NC(=S)Nc2ccc3[nH]c(=O)[nH]c3c2)c(OC)c1	11.4	-6.5	0.1	4.3	107.9	-0.1	106.0	0.2
CCn1c(SCC(=O)N2CCCc3ccccc32)nc2c(c1=O)SC(C)C2 (configuration not stated)	3.0	-2.4	0.2	0.0	x	x	x	x
CCNC(=S)N/N=C1\CCCCc2ccccc21	15.0	-3.7	0.2	13.3	x	x	x	x
CSc1cccc(NS(=O)(=O)c2cn(C)cn2)c1	-8.8	17.6	1.3*	6.6	98.6	-0.3	80.3	0.0
CC(=O)Nc1ccc(NC(=O)CCNC(=O)c2ccccc2Cl)cc1	-3.8	-6.4	0.4	-2.5	x	x	x	x
Cn1nc(C(=O)NCc2ccccc2Cl)c2c1-c1ccccc1S(=O)(=O)C2	-2.0	21.3	0.2	0.4	x	x	x	x
CC1(c2nnc(-c3ccc(Cl)cc3)o2)CC(c2cccnc2)=NO1 (configuration not stated)	-16.1	1.3	0.0	3.8	x	x	x	x
CNS(=O)(=O)c1ccc(C(=O)NCC(=O)NCC2COc3ccccc3O2)cc1 (configuration not stated)	6.0	46.6	0.6*	-0.4	104.7	0.0	95.4	0.0
CC(=O)Nc1sc2c(c1C(c1ccccc1)N1CCOCC1)CCCC2 (configuration not stated)	19.0	-21.2	0.0	0.8	x	x	x	x
COc1ccc(/C=C/C(=O)NC(=S)NNC(=O)c2cccnc2)cc1OC	-3.1	-7.3	0.0	6.5	x	x	x	x
Cc1ccc(OCC(=O)NNC(=O)CSc2ncc(C#N)c(N)n2)cc1	1.9	-6.3	18.0*	-5.3	103.0	-0.2	93.5	-0.1
Nn1c(SCC(=O)Nc2nccs2)nnc1-c1cc(-c2ccccc2)n[nH]1	x	x	x	-5.4	x	x	x	x
CN(C)N1C(N)=C(C#N)C(c2ccc3c(c2)OCO3)C2=C1CCCC2=O (configuration not stated)	-1.4	-2.5	2.3*	-2.8	99.7	-0.2	92.2	0.0
COc1cc(/C=C(\C#N)c2ccccn2)ccc1OCc1ccc(Cl)cc1	12.3	-30.6	6.7*	-4.2	96.6	-0.1	112.4	0.1
O=C(Cn1cncn1)NCc1cccc2ccccc12	-2.0	-4.7	0.9*	2.7	101.2	-0.1	107.2	0.0
CCn1cc(C(=O)NCCCN2CCCC2)c(=O)c2cc(S(=O)(=O)N3CCc4ccccc4C3)ccc21	-12.5	-11.8	1.1*	1.3	100.4	0.0	101.7	0.0
O=C(COc1ccc(Cl)cc1Cl)NNC(=S)NC(=O)c1ccco1	3.0	-13.3	-0.3	-5.9	x	x	x	x
SMILES	SKN-1 inh	Mot1-301 SUMO	Efflux pump mplx	sPLA2-III inh	Yeast cmpd fluor	CaMdr1 efflux inh	Cdr2 pump inh	Cdr1 pump inh
COc1ccc(/C=C2\SC(=S)N(CCCC(=O)Nc3cccc(C(=O)O)c3)C2=O)cc1OC	11.6	138.9	7.2*	-7.2	96.6	-0.3	102.2	-0.1
CCn1ncc(Br)c1C(=O)Nc1cc(C)cc(C)c1	19.3	16.6	6.5*	-5.5	107.9	0.0	106.0	0.0
CCn1ncc(/C=C/C(=O)c2ccccc2)c1C	2.5	-9.0	11.1*	15.7	106.2	0.0	91.4	-0.1
CNS(=O)(=O)c1cc(-c2nnc(Nc3ccc(CC(N)=O)cc3)c3ccccc23)ccc1C	-3.0	-9.4	0.0	3.3	x	x	x	x
Cc1ccc(CCNC(=O)CCCn2nc(C)c3c(C)n(-c4ccc(C)cc4)nc3c2=O)cc1	8.5	-13.1	-0.5	0.7	223.7	0.5	103.9	0.4
C[C@@H]1ON(C)[C@H]2C[C@H]3c4[nH]c5c(-c6ccc(Cl)cc6)cccc5c4CCN3C(=O)[C@@H]12	x	x	x	-4.9	x	x	x	x
O=CNC1(c2ccccc2)CCCCC1	-9.9	x	x	7.3	x	x	x	x
CCOC(=O)c1csc(-c2ccc(COC(=O)c3ccccc3)o2)n1	8.8	x	x	x	x	x	x	x
N/C(=N\OC(=O)Cc1cccs1)c1ccc(Cl)cc1	57.2*	7.9	0.0	-9.8	105.0	-0.3	97.2	0.0
C/C=C(\C)CN1CCN(c2ccc(C)cc2)CC1	-12.3	-5.7	0.4*	-3.3	99.8	-0.2	91.4	-0.1

From PubChem BioAssay
